Test results published in PubChem BioAssay (NCI).
Compounds without any hit were thinned out: in the full panel of roughly 79,000, 15% have a hit. Calls of active or inactive are those of the source. Rule as the data show it: active = growth inhibition above about 70%; inactive = the rest.

Key:
[1] = NCI Yeast Anticancer Drug Screen. Data for the rad52 strain (AID 147);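 also: 0% = growth of vehicle-treated control cultures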; settings: S. cerevisiae rad52 mutant growth inhibition, hits give high values
Method in brief: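 Inhibition of yeast growth, referenced to vehicle controls, was the measured output for a strain with defective DNA damage repair.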

[2] = NCI Yeast Anticancer Drug Screen. Data for the wt1 strain (AID 149);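 also: 0% = growth of vehicle-treated wt1 cultures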; settings: S. cerevisiae wt1 strain (SPY 50644) growth inhibition, hits give high values
Method in brief: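 Readout: yeast growth inhibition, normalised to vehicle controls, in the wt1 strain exposed to test compounds.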

[3] = NCI Yeast Anticancer Drug Screen. Data for the rad50EPP+ strain (AID 151);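 also: 0% = growth of vehicle-treated control cultures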; settings: S. cerevisiae rad50 mutant strain, hits give high values
Method in brief: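 Genetically defined yeast (rad50EPP+, DNA damage repair alteration) is grown with compound, and inhibition of growth is expressed relative to vehicle-treated controls.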

[4] = NCI Yeast Anticancer Drug Screen. Data for the mgt1 strain (AID 153); settings: S. cerevisiae mgt1 mutant growth inhibition, hits give high values
Method in brief: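 In the mgt1 strain, test compounds were added and growth inhibition was determined relative to vehicle-treated controls.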

[5] = NCI Yeast Anticancer Drug Screen. Data for the rad50 strain (AID 155);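 also: 0% = growth of vehicle-only cultures of the same strain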; settings: S. cerevisiae rad50 strain growth inhibition, hits give high values
Method in brief: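 Compounds were tested on a yeast strain with an engineered DNA damage repair alteration; the reported value is growth inhibition normalised to vehicle treatment.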

[6] = NCI Yeast Anticancer Drug Screen. Data for the mec2-1 strain (AID 157); settings: S. cerevisiae mec2-1 strain, hits give high values
Method in brief: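 Each compound was tested on mec2-1 yeast, a strain altered in DNA damage repair or cell cycle control. Growth inhibition is reported relative to vehicle.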

[7] = NCI Yeast Anticancer Drug Screen. Data for the rad14 strain (AID 159);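 also: 0% = growth of vehicle-treated control cultures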; settings: S. cerevisiae rad14 strain growth inhibition, hits give high values
Method in brief: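 Compound-treated yeast with a defined DNA-repair lesion; growth inhibition normalised to vehicle-treated cultures.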

[8] = NCI Yeast Anticancer Drug Screen. Data for the sgs1 mgt1 strain (AID 161);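 also: 0% = growth of cultures given vehicle only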; settings: S. cerevisiae sgs1 mgt1 strain, hits give high values
Method in brief: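 Mutant yeast exposed to compound; growth scored against vehicle-only wells.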

[9] = NCI Yeast Anticancer Drug Screen. Data for the CLN2oe strain (AID 163);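 also: 0% = growth of vehicle-only control cultures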; settings: S. cerevisiae CLN2oe strain, hits give high values
Method in brief: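 First, the altered yeast strain was treated with each compound; second, its growth was measured; finally, inhibition was derived by comparison with vehicle controls.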

[10] = NCI Yeast Anticancer Drug Screen. Data for the cln2 rad14 strain (AID 165);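 also: 0% = growth equal to vehicle treated cultures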; settings: S. cerevisiae cln2 rad14 strain, hits give high values
Method in brief: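 Test compounds were added to cln2 rad14 yeast cultures; inhibition of growth was then determined by comparison with vehicle treatment.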

[11] = NCI Yeast Anticancer Drug Screen. Data for the bub3 strain (AID 167); settings: S. cerevisiae bub3 mutant strain, hits give high values
Method in brief: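 Growth of a checkpoint-deficient yeast mutant is measured after compound exposure. Values represent inhibition relative to vehicle.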

[12] = NCI Yeast Anticancer Drug Screen. Data for the wt2 strain (AID 169);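 also: 0% = growth of vehicle-treated yeast cultures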; settings: S. cerevisiae wt2 strain growth inhibition, hits give high values
Method in brief: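 The panel's yeast strains carry defined changes in DNA repair or cell cycle genes. Each strain is grown with compound, and growth loss is scored relative to vehicle.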

[13] = NCI Yeast Anticancer Drug Screen. Data for the mlh1 strain (AID 171);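 also: 0% = growth of vehicle-treated control cultures of the same strain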; settings: S. cerevisiae mlh1 strain growth inhibition, hits give high values
Method in brief: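 Inhibition values reflect reduced yeast growth in the presence of compound, referenced to vehicle controls, using a strain chosen for its alteration in DNA repair or cell cycle control.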

[14] = NCI Yeast Anticancer Drug Screen. Data for the sgs1 strain (AID 173);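 also: 0% = growth of vehicle-only control cultures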; settings: S. cerevisiae sgs1 mutant, hits give high values
Method in brief: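 Vehicle-treated cultures served as reference for growth inhibition of a yeast strain altered in DNA damage repair or cell cycle control after compound exposure.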

[15] = NCI Yeast Anticancer Drug Screen. Data for the mlh1 rad18 strain (AID 175); settings: S. cerevisiae mlh1 rad18 strain growth inhibition, hits give high values
Method in brief: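 Inhibition values reflect reduced growth of mutant yeast versus vehicle-treated controls following compound exposure; the mutations affect DNA damage repair.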

[16] = NCI Yeast Anticancer Drug Screen. Data for the rad18 strain (AID 177); settings: S. cerevisiae rad18 mutant growth inhibition, hits give high values
Method in brief: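 Steps: expose repair-mutant yeast to compound; measure growth; express as inhibition relative to vehicle control.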

[17] = at 5.0 µM (retest, dose inferred, filed as 0.5)
[18] = at 50.0 µM (retest, dose inferred, filed as 5.0)

Measured: growth inhibition

CC(=O)ON1C(=O)c2cccc3cccc(c23)C1=O
active: [1]; at 11.0 µM 91% | [1]; at 33.0 µM 97% | [1]; at 100.0 µM 98% | [2]; at 11.0 µM 76% | [2]; at 33.0 µM 96% | [2]; at 100.0 µM 97% | [4]; at 11.0 µM 95% | [4]; at 33.0 µM 97% | [4]; at 100.0 µM 98% | [5]; at 11.0 µM 93% | [5]; at 33.0 µM 97% | [5]; [18] 96% | [5]; at 50.0 µM 81.9% | [5]; at 100.0 µM 98% | [6]; at 11.0 µM 95% | [6]; at 33.0 µM 98% | [6]; [18] 97% | [6]; at 50.0 µM 87.8% | [6]; at 100.0 µM 98% | [7]; at 3.7 µM 95% | [7]; at 11.0 µM 98% | [7]; at 33.0 µM 99% | [7]; at 100.0 µM 99% | [8]; [18] 92% | [8]; at 50.0 µM 90.7% | [9]; at 100.0 µM 77% | [11]; at 33.0 µM 91% | [11]; [18] 96% | [11]; at 50.0 µM 89.5% | [11]; at 100.0 µM 95% | [12]; at 33.0 µM 95% | [12]; at 100.0 µM 99% | [13]; at 3.7 µM 91% | [13]; at 11.0 µM 97% | [13]; at 33.0 µM 99% | [13]; at 100.0 µM 98% | [14]; at 3.7 µM 91% | [14]; at 11.0 µM 97% | [14]; at 33.0 µM 98% | [14]; at 100.0 µM 98% | [15]; [18] 97% | [15]; at 50.0 µM 81.4% | [16]; at 11.0 µM 86% | [16]; at 33.0 µM 97% | [16]; at 100.0 µM 97%
inactive: [1]; at 1.2 µM 13% | [1]; at 3.7 µM 38% | [2]; at 1.2 µM 6% | [2]; at 3.7 µM 17% | [3]; at 1.2 µM -2% | [3]; at 3.7 µM 0% | [3]; at 11.0 µM 0% | [3]; at 33.0 µM 9% | [3]; at 100.0 µM 57% | [4]; at 1.2 µM 8% | [4]; at 3.7 µM 46% | [5]; at 1.2 µM 18% | [5]; at 3.7 µM 57% | [5]; [17] 51% | [6]; at 1.2 µM -4% | [6]; at 3.7 µM 33% | [6]; [17] -3% | [7]; at 1.2 µM 51% | [8]; [17] 22% | [9]; at 1.2 µM 8% | [9]; at 3.7 µM 10% | [9]; at 11.0 µM 11% | [9]; at 33.0 µM 32% | [10]; [17] 23% | [10]; [18] 69% | [10]; at 50.0 µM 29.4% | [11]; at 1.2 µM 2% | [11]; at 3.7 µM 10% | [11]; [17] 69% | [11]; at 11.0 µM 24% | [12]; at 1.2 µM 4% | [12]; at 3.7 µM 2% | [12]; at 11.0 µM 20% | [13]; at 1.2 µM 61% | [14]; at 1.2 µM 44% | [15]; [17] 44% | [16]; at 1.2 µM 15% | [16]; at 3.7 µM 29%
